The record followed here is PubChem BioAssay (NCATS).

Assay [1] is described as follows: AP1 Signaling Pathway (AID 357; active = well fitted curve in either direction with a large enough effect, not every such curve was filed as active;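 also: ME-180 reporter cells stimulated with EGF at its EC50 level; % is scaled to controls: 0 for no effect and ±100 for the full control effect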). To be noted: ME-180 AP-1-bla reporter, EGF-induced, beta-lactamase ratio, 5 h; at 7.69 µM (top of the series) unless noted. In outline: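 Modulation of EGF-driven AP-1 transcription was assessed with a beta-lactamase reporter in ME-180 cells. Compound and EC50 EGF were co-incubated 5 hours at 37 °C before 2.5-hour CCF4 loading at room temperature and dual-emission reading.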

Assay [2] addresses Cytochrome P450 1A2 (Homo sapiens) (UniProt P05177). In words: p450-cyp1a2 (AID 410; calls by dose curve;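 also: -100% = full effect of reference inhibitor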). In outline: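 Luminescent readout of luciferin formed from Luciferin-ME by human CYP1A2; data normalized against complete inhibition by 57 uM furafylline. Enzyme 20nM, substrate 100uM at Km, 100mM KPO4 buffer, 60 min reaction at room temperature.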
A short description of assay [3]: NFAT Signaling Pathway (AID 444; active = well fitted curve in either direction with a large enough effect, not every such curve was filed as active;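 also: carbachol stimulus at about its EC50 of 1 µM final; % is scaled to controls: 0 for no effect and ±100 for the full control effect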). To be noted: Jurkat NFAT-bla M1, carbachol, beta-lactamase ratio, 5 h; at 7.69 µM (top of the series) unless noted. In outline:
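Jurkat cells with NFAT-driven β-lactamase reporter and co-expressed M1 receptor, stimulated with carbachol (final 1 uM, ~EC50), compound titration, 5 h at 37 °C. CCF4 loaded 1 h at RT; 460/530 nm ratio gave %activity and AC50.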

Assay [4] can be described thus: Stat Signaling Pathway (AID 446; active = well fitted curve in either direction with a large enough effect, not every such curve was filed as active;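 also: ME-180 cervical cancer cells given 40 pM IL-6 alongside compound; SIE-controlled beta-lactamase reporter measured as 460/530 nm FRET emission ratio; % is scaled to controls: 0 for no effect and ±100 for the full control effect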). The following applies: ME-180 SIE beta-lactamase reporter, IL-6 stimulated, 5 h; at 7.69 µM (top of the series) unless noted. The procedure, abridged: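 Reporter line: ME-180 cervical carcinoma, SIE-beta-lactamase. Treatment: compound with 40 pM IL-6, 5 hrs, 37 C, in low-serum OPTI-MEM with 10 mM HEPES pH 7.3. Detection: 460/530 nm fluorescence.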

For assay [5], the target named is Glucocorticoid receptor (Homo sapiens) (UniProt P04150). In words: GR-GFP Redistribution (AID 450;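 active = compounds whose dose series gives a full or clear partial fitted curve of increased nuclear translocation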; also: potency is read from the fitted curve at half-maximal effect). The following applies: U2OS GR-GFP nuclear translocation, laser cytometry, 2 h.
For assay [6] the target is unchanged. As to the kind of experiment: GR-EFC Redistribution (AID 451; calls by dose curve; also: potency is read from the fitted curve at half-maximal effect). To be noted: CHO-K1 GR-EFC translocation, beta-gal luminescence, 2 h. In outline: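 CHO-K1 cells expressing nuclear EA and GR-ED fragments of b-gal; compounds titrated up to 46 uM final, 2 h at 37 C. GR nuclear translocation read as complemented b-gal luminescence after 1 h RT detection.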
Assay [7] concerns the target Mitogen-activated protein kinase 10 (Mus musculus) (UniProt Q61831). In words: JNK3 AlphaScreen Assay (AID 530; active = well fitted curve in either direction with a large enough effect, not every such curve was filed as active;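 also: kinase came from lysate of stimulated human HepG2 cells; signal reports phosphorylation of biotinylated GST-cJun 1-79 at Ser73 with 10 µM ATP; % is scaled to controls: 0 for no effect and ±100 for the full control effect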). The procedure, abridged: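 Pre-activated (IL-1β/TNFα) JNK3 in HepG2 lysates phosphorylates biotin-GST-cJun(1-79), 10 uM ATP; anti-phospho-cJun(Ser73) AlphaScreen read at room temperature, pH 7.6 Tris buffer. Compounds pre-incubated 15 min as titrations.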

The target in assay [8] is 3',5'-cyclic-AMP phosphodiesterase 4B (Homo sapiens) (UniProt Q07343). In words: qHTS Assay for Inhibitors of PDE-IV (AID 607; active = well fitted activation curve with a large enough effect in the main read-out, with a control signal flat, not every such curve was filed as active; also: % of control where 0% means no effect). The procedure, abridged:
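Cell-based read-out of cAMP via a modified cyclic nucleotide-gated channel and membrane potential dye (535/590 nm) in HEK293 cells expressing PDE4 endogenously. Compounds tested up to 22.9 uM final; 100 uM RO 20-1724 reference.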

The nature of assay [9]: qHTS Assay for Lipid Storage Modulators (AID 1519; calls by dose curve). The following applies: Drosophila S3 cells, BODIPY lipid droplet/cell ratio, laser cytometry, cells loaded with oleic acid; for activity change, negative = inhibition: at 25.7 µM (top of the series). In outline:
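Cells seeded at 5,000 per well were treated with compounds over a concentration series and loaded with oleic acid (400 uM, as added). Lipid droplet fluorescence (488 nm excitation, 500-530 nm channel) was read by laser-scanning cytometry and normalized to 20 uM Triacsin C.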
For orientation: Quantitative high-throughput screening tests each substance at several concentrations.

The target of assay [10] is ATP-dependent 6-phosphofructokinase (Trypanosoma brucei brucei) (UniProt O15648). As to the kind of experiment: qHTS Assay to Find Inhibitors of T. brucei phosphofructokinase: hit validation (AID 492961). The procedure, abridged: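 Compounds titrated; %activity normalized to 0x and 1x enzyme controls, curve-fitted. Readout: ADP-Glo luminescence after 45 min room-temperature reaction of 1.25 nM PFK, 0.1 mM ATP, 0.5 mM F6P, pH 8.0.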

For assay [11], the target named is Ubiquitin carboxyl-terminal hydrolase 1 (Homo sapiens) (UniProt O94782). In words: Inhibitors of USP1/UAF1: Pilot qHTS (AID 504865). Also: nearly all actives have a fitted effect of over 35% in size. Also: potency is read from the fitted curve at half-maximal effect. In outline: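 USP1/UAF1 complex (1nM) preincubated with compound 15 min at room temperature, then Ub-Rho substrate (150nM final) added. Fluorescence read kinetically at 480/540 nm, 6 reads every 60 seconds. Buffer: 50mM HEPES pH 7.8, 0.5mM EDTA, 0.1 mg/ml BSA, 1mM TCEP, 0.01% Tween-20.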

Assay [12] has as its target Luciferin 4-monooxygenase (Photinus pyralis) (UniProt P08659). In words: Biochemical firefly luciferase enzyme assay for NPC (AID 624030).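 Also: purified P. pyralis luciferase at 10 nM with luciferin and ATP substrate; 0% = DMSO and -100% = full luciferase inhibition by PTC124 control; nearly all actives have a fitted effect of over 70% in size.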 The procedure, abridged: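 Purified P. pyralis luciferase at 10 nM in 50 mM Tris Acetate (final), luminescence read within 5 minutes of enzyme addition to compounds. Activity normalised to PTC124 versus DMSO; concentration-response curves classed by r2, magnitude and activity.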

A short description of assay [13]: qHTS profiling for inhibitors of Plasmodium falciparum proliferation (AID 504749).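 Also: 0% = DMSO vehicle and full inhibition = artemisinin control; nearly all actives have a fitted effect of over 60% in size.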 To be noted: P. falciparum in erythrocytes, SYBR Green DNA, 72 h, at 12.8 µM (top of the series). In outline:
(§1)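 P. falciparum-infected erythrocytes (0.3% parasitemia, 2.5% hematocrit) incubated with compound 72 h at 37 C, 5% CO2. Parasite DNA detected by SYBR Green after lysis, overnight at room temperature; normalised to 0.29 uM artemisinin and DMSO.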

The test system of assay [14] is AS120. The description is as above. The following applies: P. falciparum in erythrocytes, SYBR Green DNA, 72 h; series mostly up to 28.7 µM. In outline: as §1
For assay [15], the system named is CP238. The assay is described as above. The following applies: P. falciparum in erythrocytes, SYBR Green DNA, 72 h; series mostly up to 12.8 µM. The procedure, abridged:
as §1

Assay [16] relates to CP265. Described as above. To be noted: P. falciparum in erythrocytes, SYBR Green DNA, 72 h; series mostly up to 12.8 µM. In outline:
as §1

Assay [17] has as its system FAB9. The description is as above. The following applies: P. falciparum in erythrocytes, SYBR Green DNA, 72 h; series mostly up to 12.8 µM. The procedure, abridged:
as §1

The mark [18] stands for this setting: measured here: cell count channel max response.
Setting [19] is: measured here: lipid channel max response.

Inconclusive results are not listed. Calls of active or inactive are those of the source. Unless noted, calls follow the shape of the dose curve; as a rule, active = well fitted curve in the direction sought with a large enough effect; inconclusive = small, poorly fitted or top-dose-only effect, or another doubt; inactive = no such curve, though single readings can be large; an effect the other way counts as inactive or inconclusive. Some results are limits rather than exact numbers.

Glucocorticoid receptor (Homo sapiens), sequence (P04150 whole entry, looked up, the tested form may be a part): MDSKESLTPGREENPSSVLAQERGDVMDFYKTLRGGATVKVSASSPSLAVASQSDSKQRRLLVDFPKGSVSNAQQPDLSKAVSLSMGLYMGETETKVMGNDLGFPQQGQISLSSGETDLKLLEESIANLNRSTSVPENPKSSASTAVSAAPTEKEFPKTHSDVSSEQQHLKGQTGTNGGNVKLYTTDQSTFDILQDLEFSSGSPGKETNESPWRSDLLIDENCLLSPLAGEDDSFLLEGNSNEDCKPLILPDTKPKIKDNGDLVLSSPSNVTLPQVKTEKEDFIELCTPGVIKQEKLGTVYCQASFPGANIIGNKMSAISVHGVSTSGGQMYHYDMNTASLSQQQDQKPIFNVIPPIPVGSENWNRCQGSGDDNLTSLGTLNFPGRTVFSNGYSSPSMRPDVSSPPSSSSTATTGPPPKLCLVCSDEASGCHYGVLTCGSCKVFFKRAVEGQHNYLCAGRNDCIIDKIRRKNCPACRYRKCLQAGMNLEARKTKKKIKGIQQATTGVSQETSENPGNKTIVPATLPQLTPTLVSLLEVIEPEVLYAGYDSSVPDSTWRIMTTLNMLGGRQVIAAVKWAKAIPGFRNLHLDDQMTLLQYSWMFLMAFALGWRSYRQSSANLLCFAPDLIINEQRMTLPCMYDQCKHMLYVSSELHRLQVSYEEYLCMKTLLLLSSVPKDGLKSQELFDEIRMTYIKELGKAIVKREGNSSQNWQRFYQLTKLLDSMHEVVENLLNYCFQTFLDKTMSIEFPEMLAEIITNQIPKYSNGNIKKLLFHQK
Ubiquitin carboxyl-terminal hydrolase 1 (Homo sapiens), sequence (O94782 whole entry, looked up): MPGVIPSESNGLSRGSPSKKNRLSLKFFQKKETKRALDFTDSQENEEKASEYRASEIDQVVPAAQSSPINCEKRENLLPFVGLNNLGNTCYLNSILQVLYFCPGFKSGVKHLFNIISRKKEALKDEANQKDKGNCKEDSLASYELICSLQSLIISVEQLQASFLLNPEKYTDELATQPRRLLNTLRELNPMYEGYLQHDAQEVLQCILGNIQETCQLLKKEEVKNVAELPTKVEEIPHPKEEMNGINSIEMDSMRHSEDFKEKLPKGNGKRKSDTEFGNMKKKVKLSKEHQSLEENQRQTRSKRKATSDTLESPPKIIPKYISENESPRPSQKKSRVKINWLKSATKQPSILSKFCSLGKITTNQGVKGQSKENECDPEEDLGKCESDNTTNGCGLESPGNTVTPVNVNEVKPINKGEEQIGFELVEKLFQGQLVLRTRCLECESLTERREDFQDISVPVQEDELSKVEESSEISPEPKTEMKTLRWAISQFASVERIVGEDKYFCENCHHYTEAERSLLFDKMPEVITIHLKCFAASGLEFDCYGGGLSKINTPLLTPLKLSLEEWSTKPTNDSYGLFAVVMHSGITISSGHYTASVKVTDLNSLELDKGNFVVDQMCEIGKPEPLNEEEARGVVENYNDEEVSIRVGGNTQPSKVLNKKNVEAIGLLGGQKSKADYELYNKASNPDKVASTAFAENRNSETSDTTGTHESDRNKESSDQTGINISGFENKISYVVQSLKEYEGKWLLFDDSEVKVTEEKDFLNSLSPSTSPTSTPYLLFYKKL
Cytochrome P450 1A2 (Homo sapiens), sequence (P05177 whole entry, looked up): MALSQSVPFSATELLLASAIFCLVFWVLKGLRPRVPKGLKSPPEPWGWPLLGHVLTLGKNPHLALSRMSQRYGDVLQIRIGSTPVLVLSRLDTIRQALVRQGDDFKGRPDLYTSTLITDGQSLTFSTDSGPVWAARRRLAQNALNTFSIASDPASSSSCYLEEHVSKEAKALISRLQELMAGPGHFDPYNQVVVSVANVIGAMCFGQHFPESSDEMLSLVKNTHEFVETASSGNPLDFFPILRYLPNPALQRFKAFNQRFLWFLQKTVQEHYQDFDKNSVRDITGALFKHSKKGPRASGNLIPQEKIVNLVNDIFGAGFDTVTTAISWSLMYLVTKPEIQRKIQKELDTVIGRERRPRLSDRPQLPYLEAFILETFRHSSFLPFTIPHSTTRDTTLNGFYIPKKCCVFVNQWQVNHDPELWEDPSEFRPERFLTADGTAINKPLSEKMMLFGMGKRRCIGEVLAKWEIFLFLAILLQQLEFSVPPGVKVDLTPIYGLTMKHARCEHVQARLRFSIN
ATP-dependent 6-phosphofructokinase (Trypanosoma brucei brucei), sequence (O15648 whole entry, looked up): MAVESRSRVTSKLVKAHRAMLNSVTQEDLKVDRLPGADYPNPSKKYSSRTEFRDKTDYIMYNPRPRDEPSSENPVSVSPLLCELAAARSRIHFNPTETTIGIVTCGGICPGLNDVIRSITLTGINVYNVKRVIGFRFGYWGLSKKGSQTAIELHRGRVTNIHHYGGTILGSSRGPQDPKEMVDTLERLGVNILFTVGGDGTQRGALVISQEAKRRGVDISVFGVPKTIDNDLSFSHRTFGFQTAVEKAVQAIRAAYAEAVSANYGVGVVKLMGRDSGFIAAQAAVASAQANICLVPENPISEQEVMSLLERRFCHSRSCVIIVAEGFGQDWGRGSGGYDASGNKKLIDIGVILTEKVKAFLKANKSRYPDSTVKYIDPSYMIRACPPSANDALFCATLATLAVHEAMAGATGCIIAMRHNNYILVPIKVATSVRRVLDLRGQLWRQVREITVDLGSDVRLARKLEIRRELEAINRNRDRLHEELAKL
3',5'-cyclic-AMP phosphodiesterase 4B (Homo sapiens), sequence (Q07343 whole entry, looked up): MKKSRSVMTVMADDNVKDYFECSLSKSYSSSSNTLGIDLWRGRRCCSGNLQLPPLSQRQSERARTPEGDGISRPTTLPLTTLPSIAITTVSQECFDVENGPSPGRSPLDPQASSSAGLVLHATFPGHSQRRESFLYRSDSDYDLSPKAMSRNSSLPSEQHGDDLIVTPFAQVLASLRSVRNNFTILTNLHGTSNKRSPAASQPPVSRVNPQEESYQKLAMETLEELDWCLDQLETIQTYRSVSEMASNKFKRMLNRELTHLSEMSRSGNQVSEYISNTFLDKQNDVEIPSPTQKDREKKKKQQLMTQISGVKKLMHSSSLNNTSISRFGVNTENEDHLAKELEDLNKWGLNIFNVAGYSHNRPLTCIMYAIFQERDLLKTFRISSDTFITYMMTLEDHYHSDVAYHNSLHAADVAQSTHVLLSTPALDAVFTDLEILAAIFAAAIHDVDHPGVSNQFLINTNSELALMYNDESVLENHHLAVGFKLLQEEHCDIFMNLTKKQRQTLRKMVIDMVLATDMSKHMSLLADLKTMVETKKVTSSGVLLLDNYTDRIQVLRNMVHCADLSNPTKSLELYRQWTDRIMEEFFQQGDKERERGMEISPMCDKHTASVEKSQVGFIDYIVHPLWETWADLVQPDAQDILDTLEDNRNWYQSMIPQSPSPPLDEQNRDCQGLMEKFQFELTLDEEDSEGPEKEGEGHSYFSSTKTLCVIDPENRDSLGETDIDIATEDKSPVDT
Luciferin 4-monooxygenase (Photinus pyralis), sequence (P08659 whole entry, looked up): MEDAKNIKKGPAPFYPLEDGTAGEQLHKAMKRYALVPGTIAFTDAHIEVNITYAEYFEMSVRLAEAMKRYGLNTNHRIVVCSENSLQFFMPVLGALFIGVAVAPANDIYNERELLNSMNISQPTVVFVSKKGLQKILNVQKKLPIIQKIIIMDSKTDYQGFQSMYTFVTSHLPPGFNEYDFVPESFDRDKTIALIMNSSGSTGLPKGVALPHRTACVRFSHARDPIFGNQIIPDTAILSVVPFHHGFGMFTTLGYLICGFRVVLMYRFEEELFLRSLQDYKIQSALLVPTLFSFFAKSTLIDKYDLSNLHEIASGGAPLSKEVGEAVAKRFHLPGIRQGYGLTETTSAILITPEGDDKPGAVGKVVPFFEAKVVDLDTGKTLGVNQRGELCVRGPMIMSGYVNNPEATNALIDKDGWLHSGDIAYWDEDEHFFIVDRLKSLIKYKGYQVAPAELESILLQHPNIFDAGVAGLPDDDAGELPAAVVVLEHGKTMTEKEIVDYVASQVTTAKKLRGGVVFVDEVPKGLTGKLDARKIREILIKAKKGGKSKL

Regarding `COc1c(O)cc2c(c1O)[C@@H]1O[C@@H](CO)[C@@H](O)[C@@H](O)[C@@H]1OC2=O`, the activity change, negative = inhibition in assay [1] is 9.85% [at 17.2 µM] (inactive); in assay [3] it was 4.01% [at 17.2 µM] (inactive); in assay [9], -2.39% (inactive). Moreover, the Potency result in assay [2], in assay [7], in assay [8], in assay [11], in assay [14] and in [15] was “inactive” throughout. Besides, the Potency result in [16] and in assay [17] was “inactive” each time. The activity, negative = inhibition was -7.81% [at 17.2 µM] (inactive) in [4], 5.83% (inactive) in assay [13] (parasite line A) and 11.9% (inactive) in assay [13] (parasite line B). Also, the Potency in assay [5] and in assay [6] was > 20.6 µM (inactive) in each case. The max response in [9] (setting [18]) is -8.82%; in [9] (setting [19]), -7.08%. Further, the outcome in [10] and in assay [12] was inactive.
Consider `CN(C)[C@H]1C(=O)C(C(=O)NCN2CCCC2)=C(O)[C@]2(O)C(=O)C3=C(O)c4c(O)cccc4[C@@](C)(O)[C@H]3C[C@@H]12`, for which the results for the activity change, negative = inhibition in assay [1], in assay [3] and in assay [9] were 4.94% [at 17.2 µM] (inactive), -7.08% [at 17.2 µM] (inactive) and -2.08% (inactive), respectively. Moreover, the Potency entry in assay [2], in assay [7], in assay [8], in [14], in assay [15] and in [16] was “inactive” throughout. Besides, the Potency entry in assay [17] was “inactive”. Further, the activity, negative = inhibition is 7.95% [at 17.2 µM] (inactive) in assay [4], -2.6% (inactive) in assay [13] (parasite line A) and 2.5% (inactive) in [13] (parasite line B). The Potency in assay [5] was > 20.6 µM (inactive); in assay [6] it was > 20.6 µM (inactive); in [11], 28.2 µM (active). Further, the figures for the max response in [9] (setting [18]) and in [9] (setting [19]) were -14% and -16.5%, respectively. In addition, the result in assay [10] and in [12] was inactive.
